From PubChem
This is a sample that favours compounds with a hit; in the whole collection about 8.8% have one here.
HT1080NT lethal = kills 2HG-producing HT-1080-NT fibrosarcoma cells; AID 686970; 1.6% of 360,000 active; HT-1080-NT fibrosarcoma viability, CellTiter-Glo ATP luminescence, 48 h; Potency, µM (top dose mostly 46.1 µM), most hits filed as cytotoxic;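 also: NT is the 2HG producing partner of a matched IDH1 knockdown line; nearly all actives have a fitted effect of over 55% in size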
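Toxicity toward the 2HG-producing NT line was scored as %Activity, normalised to DMSO and no-cell wells, from CellTiter-Glo luminescence after 48 hours' treatment.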
KB-V1 MDR tox = KB-V1 MDR subline cytotoxicity. KB-V1 MDR cells viability, CellTiter-Glo, 72 h. Potency, µM (series often up to 46.1 µM), hits mostly cytotoxic. 3.4% of 400,000 active; also: nearly all actives have a fitted effect of over 60% in size
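qHTS viability screen in drug-selected KB-V1 MDR cells: 72 h compound treatment at 37 degrees C, ATP luminescence end point.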
HT1080 IDH1KD tx = HT-1080 IDH1 knockdown cell toxicity (counter line) | 2% of 360,000 active | Potency, µM (highest dose often 46.1 µM), hits mostly cytotoxic | HT-1080 IDH1 knockdown viability, ATP luminescence, 48 h
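HT-1080-IDH1KD cells (IDH1 knocked down), 750/well in RPMI with 5% FBS, treated with compound 48 h at 37 degrees C. Viability by CellTiter-Glo luminescence, normalised to DMSO and no-cell wells; concentration-response curves classed.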
IL1B secr inh = inhibitors of inflammasome signaling (IL-1 beta secretion); THP-1 LPS/ATP IL-1B secretion, AlphaLISA, 16 h; active compounds read low; activity change, % at 57.5 µM; 4.7% of 360,000 active; AID 743279; in the data active = activity change below about -50%; inconclusive = mostly about -30% to -49%
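THP-1 cells pretreated 1 hr with compounds (up to 57.5 uM final), then stimulated with LPS (250 ng/mL final) plus ATP (1.25 mM final); secreted IL-1B measured by AlphaLISA after 16 hr, decreased signal indicating inhibition.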
KB-3-1 cytotox = kills parental KB-3-1 adenocarcinoma cells; Potency, µM (doses to about 46.1 µM), most hits filed as cytotoxic; 1.4% of 400,000 active; KB-3-1 viability, CellTiter-Glo ATP luminescence, 72 h; also: nearly all actives have a fitted effect of over 60% in size
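Cytotoxicity measured as CellTiter-Glo luminescence after 72 h at 37 C. Compound titrations were pinned onto drug-naive KB-3-1 parental adenocarcinoma cells grown in DMEM with 10% FBS, and normalized data fitted to concentration-response curves.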
Of the large screens only hits and unclear results are named; the others gave an inactive call. Unless noted, calls follow the shape of the dose curve; as a rule, active = well fitted curve in the direction sought with a large enough effect; inconclusive = small, poorly fitted or top-dose-only effect, or another doubt; inactive = no such curve, though single readings can be large; an effect the other way counts as inactive or inconclusive.

CCCNC(=O)c1ccccc1NC(=O)c1nsc2ccccc12	none (no result: HT1080NT lethal, HT1080 IDH1KD tx, IL1B secr inh)
Brc1ccc(-c2nn3c(-c4ccccn4)nnc3s2)o1	KB-V1 MDR tox 18µM, IL1B secr inh -51, KB-3-1 cytotox inconclusive
COc1ccc2c(c1OC)C(=O)NC(C)=C(C(=O)OC(C)(C)C)C2O (stereo not given)	IL1B secr inh -63
Cc1ccc(CNC(=O)CSc2nc3ccsc3c(=O)n2NC(=O)c2ccccc2)cc1	none
O=C(NC1CCN(Cc2ccccc2)CC1)c1ccccc1OCc1ccccc1Cl	KB-V1 MDR tox inconclusive, HT1080 IDH1KD tx inconclusive, IL1B secr inh -88.1, KB-3-1 cytotox inconclusive
FC(F)Oc1ccc(-c2csc(NNC3=NCCCCC3)n2)cc1	HT1080NT lethal inconclusive, HT1080 IDH1KD tx inconclusive, IL1B secr inh -93
CC(C)(CO)NCc1ccccc1OCC(=O)Nc1ccccc1	none
Cc1ccc(-c2nnc3ccccc3c2C(=O)Nc2cccc(Cl)c2)cc1	none (no result: HT1080NT lethal, HT1080 IDH1KD tx, IL1B secr inh)
CC(=O)Nc1cccc(OCCOc2cccc([N+](=O)[O-])c2)c1	none
Cc1ccc(C(NC(=O)NCCCN2CCOCC2)=C(Cl)Cl)cc1F	KB-V1 MDR tox inconclusive, IL1B secr inh -51, KB-3-1 cytotox inconclusive
CC(=O)N1CCc2cc(S(=O)(=O)C(C)CC(=O)NCc3ccco3)ccc21 (stereo not given)	none
O=C(Cc1cccs1)NCCS(=O)(=O)N1CCN(c2ccccc2)CC1	none
CN(C)CCn1c(NC(=O)c2ccc(Cl)cc2)nc2ccccc21	HT1080NT lethal inconclusive, HT1080 IDH1KD tx 11.2µM
CCOc1cc(/C=N/NC(N)=O)cc(Br)c1OCc1ccccc1F	none
Cc1ccc(CNC(=O)c2ccc(-c3nc(CN4CCc5ccccc54)c(C)o3)cc2)cc1	KB-V1 MDR tox inconclusive (no result: HT1080NT lethal, HT1080 IDH1KD tx, IL1B secr inh)
Cc1nc2ccccc2nc1/C=C/c1ccc(N(C)C)cc1	KB-V1 MDR tox inconclusive, KB-3-1 cytotox 5.2µM (no result: HT1080NT lethal, HT1080 IDH1KD tx, IL1B secr inh)
COc1ccccc1-c1cc(C(F)(F)F)nc(S(=O)(=O)CCCC(=O)Nc2cc(C)on2)n1	HT1080NT lethal 9.2µM, KB-V1 MDR tox inconclusive, HT1080 IDH1KD tx 4.1µM, IL1B secr inh -102, KB-3-1 cytotox inconclusive
NC1=NC[C@H](Cc2ccc(O)cc2)N1CCc1cc(C(F)(F)F)cc(C(F)(F)F)c1	none
CCOC(=O)Cc1csc(NC(=O)c2ccc(S(=O)(=O)N3CCCC3)cc2)n1	HT1080NT lethal inconclusive, IL1B secr inh -54
CN(C)c1ccc(NC(=O)c2ccc(Cn3cc([N+](=O)[O-])cn3)cc2)cc1	HT1080 IDH1KD tx inconclusive, KB-3-1 cytotox 18µM
O=[N+]([O-])c1ccc(Sc2nccn2Cc2ccccc2)c([N+](=O)[O-])c1	KB-V1 MDR tox inconclusive, HT1080 IDH1KD tx inconclusive, IL1B secr inh -108.4
O=C(NCc1ccco1)c1cccnc1-c1nc2ccccc2s1	KB-V1 MDR tox 13µM
O=C1NC2c3ccccc3CC2O1 (stereo not given)	KB-V1 MDR tox inconclusive, KB-3-1 cytotox inconclusive
COc1cc(SC)ccc1C(=O)Nc1ccc2c(c1)OCO2	KB-V1 MDR tox inconclusive, HT1080 IDH1KD tx inconclusive, IL1B secr inh -63, KB-3-1 cytotox inconclusive
CSCC[C@H](NC(=O)OC(C)(C)C)c1nnc(SCc2ccc(F)cc2)o1	KB-V1 MDR tox 21µM
CCc1cc2c(CN(C)Cc3ccccc3F)cc(=O)oc2cc1O	HT1080NT lethal inconclusive, KB-V1 MDR tox 11.6µM, HT1080 IDH1KD tx inconclusive, KB-3-1 cytotox inconclusive
CSc1cccc(Nc2cc(C(=O)NCCCN(Cc3ccccc3)C(C)C)c3ccccc3n2)c1	KB-V1 MDR tox 16µM (no result: HT1080NT lethal, HT1080 IDH1KD tx, IL1B secr inh)
CCC(=O)Nc1ccc(S(=O)(=O)Nc2cccc(C)c2)cc1OC	HT1080NT lethal inconclusive, KB-V1 MDR tox 18µM, HT1080 IDH1KD tx inconclusive, KB-3-1 cytotox inconclusive
COc1ccc(-c2cc(C(=O)Nc3cccc(O)c3)on2)cc1OC	none (no result: HT1080NT lethal, HT1080 IDH1KD tx, IL1B secr inh)
O=S(=O)(NC(=NCCc1ccc(Cl)cc1)c1ccccc1Cl)c1cccs1	KB-V1 MDR tox inconclusive, IL1B secr inh -68.2
CN(CCc1ccccc1)C(c1ccnc2ccccc12)c1nnnn1-c1ccc2c(c1)OCCO2 (stereo not given)	HT1080NT lethal inconclusive, KB-V1 MDR tox inconclusive, HT1080 IDH1KD tx inconclusive
O=C(COC(=O)c1cccc(S(=O)(=O)N2CCOCC2)c1)c1ccccc1	none
CCOC(=O)N/N=C\c1ccc(OC/C=C/c2ccccc2)cc1	none
COc1cc(OC)cc(C(=O)Nc2ccc(S(=O)(=O)N3CCOCC3)cc2)c1	IL1B secr inh inconclusive
CC1CCCCC1N1CN=C(Nc2nc3ccccc3s2)NC1 (stereo not given)	KB-V1 MDR tox 18µM
COc1cccc(N=C(N)N=C(N)N)c1	none
O=S(=O)(c1cccc(F)c1)N1CCN(C(=S)NCC2CCCO2)CC1 (stereo not given)	none (no result: KB-V1 MDR tox, KB-3-1 cytotox)
COc1ccc(C(=O)NCC(c2ccccc2)c2ccccc2)cc1S(=O)(=O)N1CCOCC1	KB-V1 MDR tox 8.2µM
Cc1cc2ccccn2c1C(=O)c1ccc(Cl)c([N+](=O)[O-])c1	IL1B secr inh -75
CCOc1cc(/C=N/NC(=O)CCCC(=O)NC2CCCCC2)ccc1O	none
CC(C)N(Cc1cn[nH]c1-c1ccc(-c2ccccc2)cc1)Cc1nccn1C	HT1080NT lethal 15µM, HT1080 IDH1KD tx 21µM, IL1B secr inh -74
CN(C)c1ccc(CNC(=O)CC[C@H]2O[C@@H](n3cnc4c(NC(=O)c5ccccc5)ncnc43)[C@H](O)[C@@H]2O)cc1	IL1B secr inh inconclusive
COc1ccc2c(c1)c(=O)c(C(=O)c1ccccc1)cn2Cc1ccc(C)cc1	HT1080NT lethal inconclusive, KB-V1 MDR tox 18µM, HT1080 IDH1KD tx inconclusive, KB-3-1 cytotox inconclusive
CCOc1cc(N2CCOCC2)c(OCC)cc1NC(=O)COC(=O)CCOc1ccc(C)cc1	none
CCOC(=O)Cc1csc(NC(=O)Nc2ccc(C)cc2)n1	HT1080NT lethal 7.3µM, IL1B secr inh inconclusive
O=C1C(=Cc2ccccc2[N+](=O)[O-])Cc2ccccc21	HT1080NT lethal inconclusive, KB-V1 MDR tox inconclusive, HT1080 IDH1KD tx inconclusive, IL1B secr inh -103
Cc1ccn(CC(=O)N2CCCC(N3CCN(c4cccc(C(F)(F)F)c4)CC3)C2)n1 (stereo not given)	KB-V1 MDR tox inconclusive
Cc1ccc2c(c1)C(=O)C(=O)N2CCCOc1ccccc1C	HT1080NT lethal inconclusive, IL1B secr inh inconclusive, KB-3-1 cytotox inconclusive
O=C(O)COc1ccccc1/C=C1\C(=O)Nc2ccc(Br)cc21	none
O=C(CSc1nc2ccccc2s1)NNC(=O)Nc1ccc(Cl)c(Cl)c1	none
CC1C(=O)C(C)C(c2cc(Cl)ccc2O)NC1c1cc(Cl)ccc1O (stereo not given)	HT1080NT lethal 16µM, HT1080 IDH1KD tx 23µM, IL1B secr inh -75
COCCNC(=O)C(C#N)c1nc2ccccc2nc1N1CCCCCC1 (stereo not given)	KB-V1 MDR tox 4.11µM, IL1B secr inh -70.5
